This note sets out measurements from the supplement of paper PMC9950053.

The structures appear in SMILES notation. Counter-ions that a name gives are not always drawn.

This experiment relates to Danio rerio larvae (5 dpf). In words: startle (activity period 16 minus period 15, 20-s interval sound) minus DMSO control (percentage points); higher = stronger startle response than DMSO larvae. The note with it: 10 µM; exposure time: 3 h pre-incubation + 3 h imaging. The procedure: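 Wild-type 5 dpf zebrafish larvae (n=48 per drug, 96-well plates, 28.5 °C) were exposed to Tocris FDA-approved library compounds at 10 µM (0.1% DMSO) for 3 h before and 3 h during imaging. Images were taken every 6 s during visual (moving coloured lines) and acoustic stimuli, and larvae were tracked with the DeepLabCut-based Z-LaP Tracker. Each behavioural measure is the treated-group mean minus the DMSO vehicle control mean (n=844), in percentage points. This mapping covers compounds with 4-character plate codes.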
Take `O=c1[nH]c2ccccc2n1C1CCN(CCCC(c2ccc(F)cc2)c2ccc(F)cc2)CC1` [Pimozide]: the startle was 0.33. In the case of `CCN(C)C(=O)Oc1cccc([C@H](C)N(C)C)c1` [Rivastigmine tartrate] it was 5.22; in that of `CC(O)(CS(=O)(=O)c1ccc(F)cc1)C(=O)Nc1ccc(C#N)c(C(F)(F)F)c1` (stereo unspecified) [Bicalutamide], 0.428; in that of `CC(C)C[C@H]1C(=O)N2CCC[C@H]2[C@]2(O)O[C@](NC(=O)[C@@H]3C=C4c5cccc6[nH]c(Br)c(c56)C[C@H]4N(C)C3)(C(C)C)C(=O)N12` [Bromocriptine mesylate], -8.86. As to `COc1cc2c(cc1OC)C1CC(=O)C(CC(C)C)CN1CC2` (stereo unspecified) [Tetrabenazine], the startle was -4.98.

For the compound `Cc1cccc([C@H](C)c2c[nH]cn2)c1C` [Dexmedetomidine hydrochloride], the startle is 9.98. Turning to `C=CCN1C[C@H](C(=O)N(CCCN(C)C)C(=O)NCC)C[C@@H]2c3cccc4[nH]cc(c34)C[C@H]21` [Cabergoline], the startle was -9.97. On to `CC[C@@H](C(N)=O)N1CCCC1=O` [Levetiracetam], for which the startle is 1.63.

Consider `N[C@@H]1C[C@H]1c1ccccc1` [Tranylcypromine hydrochloride], for which the startle is -9.63. In the case of `C=C1C[C@@H]2[C@H](CC[C@]3(C)C(=O)CC[C@@H]23)[C@@]2(C)C=CC(=O)C=C12` [Exemestane], the startle worked out at 1.86. `CN1C[C@H](C(=O)N[C@]2(C)O[C@@]3(O)[C@@H]4CCCN4C(=O)[C@H](Cc4ccccc4)N3C2=O)C[C@@H]2c3cccc4[nH]cc(c34)C[C@H]21` [Dihydroergotamine mesylate]: the startle came out at 6.26.
